# Paper PMC4336329 (PLoS ONE, 2015)
# Out of some 310,000 compounds screened, about 14,000 (4.5%) showed an effect of 50% or more. The effect is printed as a negative number. This is one part of a sample in which strong results are shown more often than they occur.
# Target: human ether-à-go-go-related gene (hERG) potassium channel (human, UniProt Q12809)
# Experiment: primary screen, population patch clamp on CHO cells stably expressing hERG; higher = less effect of the substance
# 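Further: peak tail current of the secondary pulse compared with the same well before compound.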
# Chain of human ether-à-go-go-related gene (hERG) potassium channel (Q12809 whole entry, looked up): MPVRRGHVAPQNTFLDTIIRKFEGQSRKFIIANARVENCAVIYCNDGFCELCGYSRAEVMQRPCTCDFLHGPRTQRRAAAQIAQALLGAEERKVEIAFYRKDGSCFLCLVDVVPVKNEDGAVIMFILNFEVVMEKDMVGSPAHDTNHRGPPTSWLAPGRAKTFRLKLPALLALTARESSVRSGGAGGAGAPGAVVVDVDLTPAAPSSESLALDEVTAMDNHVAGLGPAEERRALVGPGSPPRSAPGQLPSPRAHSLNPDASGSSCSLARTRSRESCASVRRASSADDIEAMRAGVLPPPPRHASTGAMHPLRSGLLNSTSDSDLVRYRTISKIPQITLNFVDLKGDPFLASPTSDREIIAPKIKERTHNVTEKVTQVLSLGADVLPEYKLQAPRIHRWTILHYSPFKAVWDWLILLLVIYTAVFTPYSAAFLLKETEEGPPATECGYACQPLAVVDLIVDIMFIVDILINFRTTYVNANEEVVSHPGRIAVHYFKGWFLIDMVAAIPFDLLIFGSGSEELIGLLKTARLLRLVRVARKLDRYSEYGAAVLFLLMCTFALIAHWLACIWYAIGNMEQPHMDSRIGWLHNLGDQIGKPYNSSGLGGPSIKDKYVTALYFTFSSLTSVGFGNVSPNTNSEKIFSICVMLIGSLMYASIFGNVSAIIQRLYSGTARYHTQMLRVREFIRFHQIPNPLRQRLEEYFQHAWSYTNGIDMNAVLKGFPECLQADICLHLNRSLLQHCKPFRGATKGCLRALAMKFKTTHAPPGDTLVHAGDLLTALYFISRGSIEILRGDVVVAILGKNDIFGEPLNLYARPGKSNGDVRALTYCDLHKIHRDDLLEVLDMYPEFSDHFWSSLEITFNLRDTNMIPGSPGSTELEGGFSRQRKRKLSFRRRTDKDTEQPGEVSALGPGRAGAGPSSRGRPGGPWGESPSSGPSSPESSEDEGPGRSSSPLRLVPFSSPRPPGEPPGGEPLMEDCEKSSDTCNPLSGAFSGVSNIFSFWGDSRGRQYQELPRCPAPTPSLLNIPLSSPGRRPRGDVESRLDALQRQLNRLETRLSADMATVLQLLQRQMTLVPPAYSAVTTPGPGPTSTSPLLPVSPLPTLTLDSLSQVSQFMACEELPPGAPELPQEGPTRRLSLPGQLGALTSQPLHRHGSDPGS
row,SMILES,"hERG current change (%, negative = inhibition) at 10uM [%]"
1,N#Cc1ccccc1CSCCNC(=O)Cc1c(F)cccc1Cl,15.8
2,Cc1sc2nc(SCC(=O)NCc3ccco3)n(-c3ccccc3)c(=O)c2c1C,8.63
3,Cc1ccc(NC(=O)Cn2c(CCC(=O)O)ccc2-c2cccs2)cc1,-2.61
4,Cc1csc(=O)n1CCC(=O)OCc1nnc(-c2ccc([N+](=O)[O-])cc2)o1,-67.3
5,CCOc1ccc(NC(=O)CN(C)C(=O)c2ccc(N3CCOCC3)c([N+](=O)[O-])c2)cc1OCC,-19.1
6,CC(=O)N1CCN(c2nc3ccc([N+](=O)[O-])cc3s2)CC1,-46.6
7,COc1cccc(-c2nnc3n2N=C(c2cccc(Br)c2)CS3)c1,6.32
8,CCOc1ccccc1C(=O)Nc1cc(C(=O)NCC(C)C)ccc1Cl,12
9,Cc1ccc(C(=O)C2CCN(CC(=O)N3CCN(c4ccc(F)cc4)CC3)CC2)cc1,-73.7
10,COc1cc(/C=C2\C(=O)ON=C2c2ccccc2)cc(Cl)c1O,-49.9
11,C=CCN1C2CCCC1CC(NC(=O)Nc1cc(C)cc(C)c1)C2 (stereo not shown),-51.8
12,COc1cccc(CNC(=O)C2Cc3ccccc3CN2C(C)=O)c1 (stereo not shown),2.81
13,Cc1ccc(C(=O)COC(=O)CNS(=O)(=O)c2ccc(C)cc2)cc1,12.4
14,O=C(Nc1ccc(S(=O)(=O)N2CCCCC2)cc1)c1ccccc1Cl,-73.1
15,CCOC(=O)c1c(S(=O)(=O)NCC(C)c2ccccc2)c(C)n(C)c1C (stereo not shown),-17.8
16,O=C(CN1C(=O)c2ccc([N+](=O)[O-])cc2C1=O)NC1CCCCCC1,1.09
17,Cc1ccc2nc(SCC(=O)Nc3cc([N+](=O)[O-])ccc3F)[nH]c2c1,-57.4
18,O=C(Nc1cccc(C(F)(F)F)c1)c1cccnc1N1CCN(CCO)CC1,-63.8
19,CCOC(=O)c1cc([N+](=O)[O-])sc1N,2.1
20,O=C1C2=C(CCCC2)C(=O)N1CNc1ccccc1,16.3
21,CN(Cc1ccccn1)Cc1nc(COc2ccccc2)no1,-2.85
22,Cc1ccc(C)c(N(C(=O)CNC(=O)c2ccco2)C(C(=O)NC2CCCCC2)c2cccnc2)c1 (stereo not shown),15.3

row,SMILES,"hERG current change (%, negative = inhibition) at 10uM [%]"
1,CC(C)N(C(=O)Cn1c(SCC(=O)Nc2nccs2)nc2ccccc21)C(C)C,12.6
2,N/C(=N\S(=O)(=O)c1ccccc1)c1ccc([N+](=O)[O-])cc1,-30
3,S=C(NCCCN1CCOCC1)NC1CCCC1,8.32
4,COc1ccc(C(=O)Nc2ccc(N3CCN(C(C)=O)CC3)cc2)cc1[N+](=O)[O-],11.7
5,CCCN1CCC(NC(=O)C2CCCCC2C(=O)O)CC1 (stereo not shown),-1.65
6,Cc1cc(C)n(CCCN2CCC(C(=O)Nc3cccc(-c4cccc(F)c4)c3)CC2)n1,-80.4
7,Cc1ccc(C)c(N2CCN(CCCNC(=O)Cn3cc4c(n3)CCCCC4)CC2)c1,-69.3
8,COc1cc(OC)c2ccc(=O)oc2c1C(CC(=O)N1CCCC1)c1ccc(N(C)C)cc1 (stereo not shown),10.2
9,COc1ccc(S(=O)(=O)N2CCOC2CNC(=O)C(=O)NCc2ccccn2)cc1C (stereo not shown),11.6
10,Cc1cc2occ(CC(=O)N(CC(C)C)c3c(N)n(Cc4ccccc4)c(=O)[nH]c3=O)c2cc1C,-18.4
11,COCCCNC(=O)Cn1cc2c(n1)CCC(C)C2 (stereo not shown),1.99
12,CCOc1ccc(NC(=O)CN(C)C(=O)c2cc(S(=O)(=O)N(C)C)ccc2N2CCCC2)cc1OCC,6.11
13,Cc1ccc(NC(=O)NCCCl)cc1S(=O)(=O)N1CCOCC1,1.99
14,CC(=O)c1c(C)[nH]c(C(=O)COC(=O)CN(C)S(=O)(=O)c2ccc(Cl)cc2)c1C,-57.8
15,CCCCOC(=O)C1=C(C)Nc2ncnn2C1c1ccc(OC)c(OC)c1OC (stereo not shown),-18.3
16,Cc1ccc(S(=O)(=O)N2CCCC(CCC(=O)NCc3ccccc3F)C2)s1 (stereo not shown),-50.7
17,COc1ccc(CCNC(=O)C(CC(C)C)NC(N)=O)cc1 (stereo not shown),9.22
18,COc1ccc(-c2nn(C)c(=O)c3ccccc23)cc1CNC(=O)NC1CCCCC1,-26.5
19,Cc1ccc(C)c(N(CC(=O)NC2CCCC2)S(=O)(=O)c2ccccc2)c1,19.9
20,NNC(=S)NC1CCS(=O)(=O)C1 (stereo not shown),22.1
21,O=C(NCC(c1ccco1)N1CCCC1)c1cn(Cc2ccccc2)nc1-c1ccccc1 (stereo not shown),-58.5
22,O=C(NCC1CCCO1)C(c1ccc(F)cc1)N(CCCN1CCOCC1)C(=O)c1ccc(-c2ccccc2)[nH]1 (stereo not shown),-26.2

row,SMILES,"hERG current change (%, negative = inhibition) at 10uM [%]"
1,CC1COc2c(N3CCN(C)CC3)c(F)cc3c(=O)c(C(=O)O)cn1c23 (stereo not shown),18.2
2,Cc1ccc(-c2[nH]nc3c2C(c2cccnc2)C(C#N)=C(N)O3)cc1 (stereo not shown),-7.46
3,CCOC(=O)c1ncn2c1CN(C)C(=O)c1cc(F)ccc1-2,8.55
4,COc1ccccc1N1CCN(C(=O)c2nn(C)c3c2CS(=O)(=O)c2ccccc2-3)CC1,2.07
5,CCc1ccc(NC(=O)CSc2nnc(-c3cccs3)n2CC)cc1,-69.7
6,O=C(O)CCCC(=O)N1N=C(c2c(-c3ccccc3)c3cc(Cl)ccc3[nH]c2=O)CC1c1cccs1 (stereo not shown),23.2
7,CCN(CC)c1ccc(SS(=O)(=O)O)cc1,9.02
8,O=C(CC1N=C2c3ccccc3N=C(SCc3ccc(Cl)cc3)N2C1=O)NCc1ccco1 (stereo not shown),-75.3
9,O=C(CCCCl)NC1=NN(c2ccccc2)C(=O)C1,-4.99
10,CCOC(=O)N1CCN(CC(=O)Nc2ccc(C)c(Br)c2)CC1.Cl,-16.1
11,CN(C)C(=O)NC(Nc1cccc([N+](=O)[O-])c1)C(Cl)(Cl)Cl (stereo not shown),-27.1
12,CCn1c(C)nc2cc(C(=O)N/N=C/c3ccccc3C)ccc21,-12.8
13,COCc1nnc(NC(=O)c2cc(C(=O)OC)cc([N+](=O)[O-])c2)s1,-2.76
14,O=C(c1ccco1)N1CCN(c2ccc([N+](=O)[O-])cc2F)CC1,-64.9
15,Cc1ccc(N(C(=O)c2csnn2)C(C(=O)NC2CCCCC2)c2ccncc2)cc1 (stereo not shown),-1.71
16,O=C(c1ccoc1)N1CCCC(N2CCN(c3cccc(Cl)c3)CC2)C1 (stereo not shown),-41.3
17,CCCCCCn1c(N2CCC(C(N)=O)CC2)nc2c1c(=O)n(C)c(=O)n2C,-56.4
18,Cc1nc(N)c(C#N)c(-c2ccccc2)c1C,-10.4
19,O=C1OC(c2ccccc2)=C/C1=C/N1CCOCC1,2.28
20,CCCOc1ccc(C(C)=O)cc1CC(C(=O)OCC)C(=O)OCC,1.47
21,O=C(CSc1ccc(Cl)cc1)N1CCN(c2ccc([N+](=O)[O-])cc2Cl)CC1,-59.2
22,Cc1c(CCC(=O)O)c(=O)oc2cc(OCc3ccccc3F)ccc12,27.4

row,SMILES,"hERG current change (%, negative = inhibition) at 10uM [%]"
1,COCc1c(C(=O)N2CCN(Cc3nc4ccccc4s3)CC2)oc2ccccc12,-72.5
2,CCOc1ncccc1C(=O)N(CC)CC(=O)NCc1ccc(F)cc1,7.12
3,Cc1c(C(=O)Nc2c(F)cccc2F)sc2ncn(CC(=O)N3CCCCC3)c(=O)c12,3.98
4,O=C(OCC(=O)N1CCN(C(=O)c2ccco2)CC1)c1cc(-c2ccco2)nc2ccccc12,-69.7
5,COCCn1c(SCC(=O)NC2CCCC2)nnc1C(C)C,22.6
6,O=C(N/N=C\c1ccc(CNS(=O)(=O)c2ccccc2)o1)C(=O)Nc1ccc(F)cc1,-22.3
7,Clc1ccc(/C=N/Nc2nn[nH]n2)cc1,12.6
8,CC(C)(C)CC(C)(C)NC(=O)c1ccc2snnc2c1,-13.6
9,Cc1ccc(S(=O)(=O)N(C)C)cc1NC(=O)COC(=O)/C=C/c1ccc2c(c1)OCO2,-9.63
10,CN1CCN(C(=O)c2ccc3c(c2)N(Cc2cccc(Cl)c2)C(=O)c2ccccc2S3=O)CC1 (stereo not shown),-19.5
11,CN(Cc1cnn(C)c1)Cc1nc(-c2ccc(Cl)cc2)no1,-4.26
12,COc1cccc(CN(CC(=O)NCc2ccccc2)S(=O)(=O)CCl)c1,-16.8
13,CCOC(=O)c1cnc2ccc(C)cc2c1Sc1ccccc1C(=O)OC,-2.26
14,O=C(Oc1ccnc2cc(Cl)ccc12)N1CCCCCC1,-23
15,CC(C)Cc1ccc(CN2CCCC(NC(=O)CCN3CCCCC3=O)C2)cc1 (stereo not shown),-45.3
16,COc1cc(/C=N/NC(=O)CCc2ccccc2)ccc1O,-1.02
17,CCOC(=O)c1sc(S(C)(=O)=O)c2c1CCc1conc1-2,8.59
18,CCOC(=O)c1c(CSc2nc(C)cc(C)c2C#N)n(C)c2cc(Br)c(OC(C)=O)cc12,8.76
19,CN(C)C(CNC(=O)c1ccc2ccccc2n1)c1ccccc1 (stereo not shown),11.1
20,O=C(CCc1ccccc1)Nc1cc2c(cc1Cl)OCCO2,-7.19
21,O=S(=O)(N1CCCCC1)N1CCN(CC(O)COc2ccc3cc(Br)ccc3c2)CC1 (stereo not shown),7.33
22,Cc1ccc(-c2ccc(CO)o2)cc1N,9.48
